Screening results (PubChem BioAssay)
CHT PAM: allosterically activates the human high affinity choline transporter | actives 0.49% (n = 310,000) | B-score at 10 µM | Q9GZV3 | AID 488977 | CHT-expressing cells, membrane potential dye, choline EC20; stronger effect = higher value; LV-AA mutant CHT in HEK293 cells;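 active = initial fluorescence not abnormally high and integrated response B-score, plate-corrected, over 3 SD above library mean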
NALP1 inh: inhibitors of NALP1 inflammasome in yeast; actives 0.61% (n = 280,000); inhibition, % at 10 µM; S. cerevisiae NALP1/ASC/caspase-1 growth, X-gal OD620, 72 h; in the data active = inhibition mostly above about 24%, no sharp cut-off; inactive = mostly below about 32%
Mot1-301 SUMO: SUMOylation pathway inhibition by Mot1-301 growth rescue | S. cerevisiae Mot1-301 growth rescue, ATP luminescence, 38.5C; percent above DMSO median, 100 means doubled | growth rescue, % at 18.8 µM | actives 1% (n = 320,000) | AID 2716;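 active = every valid replicate shows activation above 250% relative to neutral control wells; inactive = the rest, any valid replicate at or below 250%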;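 note: OY570 slx delta 5 strain wells were the positive control but not used for scaling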
A1 inh: inhibitors of the anti-apoptotic protein A1, read as caspase activation; MEF A1-2A-BIM cells, Caspase-Glo 3/7 luminescence, 3 h; percent of clofoctol response, vehicle zero; caspase activation, % (test concentration not listed); actives 0.066% (n = 330,000); AID 2462;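 active = over half of replicate activation scores above 10%, or exactly half above 10 with the replicate mean above 10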
CHT inh: human CHT choline transport inhibition; B-score at 10 µM; CHT-expressing cells, membrane potential dye, choline response; stronger effect = lower value; Q9GZV3; actives 0.86% (n = 310,000); AID 488975;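 active = B-score over 3 SD under the library average, and starting fluorescence ratio not unusually high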;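 note: choline stimulus applied at its EC90 after an EC20 pre-addition; B-score computed on integrated fluorescence ratio after choline addition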
NLRP3 yeast inh: NALP3 inhibition in yeast; inhibition, % at 10 µM; Yeast reconstituted NLRP3/ASC/caspase-1, beta-gal luminescence, 24 h; AID 2825; actives 0.39% (n = 330,000);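 active = inhibition of 50% or more; inactive = inhibition below 50%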;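 note: plate controls were induced DMSO wells for no effect and uninduced yeast grown without galactose for full effect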
CHT block conf: human CHT inhibition, confirmatory screen | shares compounds with CHT inh | CHT-expressing cells, choline membrane potential dye; LV-to-AA substituted CHT, HEK293 cells | CHT activity remaining % of control (stronger effect = lower value), % at 10 µM | actives 70% (n = 2,400) | AID 493221;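 active = choline transporter activity left, mean of duplicates at 10 µM, below buffer-only control mean minus 3 SD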;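 note: depolarization triggered by choline at its EC90 following an EC20 pre-addition; 0% = hemicholinium-3 full block and 100% = buffer-only control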
HEK293 MPD ctr: CHT inhibitor counter-screen hit in parental HEK293 cells. actives 4% (n = 2,400). membrane potential dye, choline response; active = decrease or increase beyond buffer ±3SD. AID 493222. shares compounds with CHT inh. membrane potential ratio readout (active if shifted either direction beyond buffer ±3SD; no single direction) at 10 µM;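 note: parental cells lack the transporter so any hit is non-specific; ratio is peak minus trough fluorescence over baseline after EC90 choline challenge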
* hit, by the source's call; i = inactive; · = no result given. The list is not random: actives were taken first. Their share in the collection is about 3%.

SMILES	CHT PAM	NALP1 inh	Mot1-301 SUMO	A1 inh	CHT inh	NLRP3 yeast inh	CHT block conf	HEK293 MPD ctr
O=C(Nc1ccccc1N1CCN(C(=O)c2ccccc2)CC1)c1ccc([N+](=O)[O-])o1	·	3	·	·	·	26	·	·
CC1CCCN(C(=O)COC(=O)C2=COCCO2)C1 (configuration not stated)	·	·	-4	0	·	21	·	·
COC(=O)c1ccccc1NC(=O)CSc1n[nH]c(C)n1	i	6	28	1	i	5	·	·
COc1ccc(S(=O)(=O)N2CCN(C(=O)CC3CC4CCC3C4)CC2)cc1 (configuration not stated)	·	·	-28	0	·	23	·	·
CCN(CC)c1ccc(NC(=O)CNCc2ccccc2Cl)c(C)c1	i	9	4	0	-5.2*	14	57%*	i
O=C(CCC1CCCNC1)c1ccccc1 (configuration not stated)	i	16	-1	0	i	13	·	·
COc1cc(C=Nc2cccc(C)c2)c(O)c([N+](=O)[O-])c1	i	49*	-16	1	-6.9*	7	68%*	i
COc1ccccc1-c1ccc(=O)n(CC(=O)NC2CCc3ccccc32)n1 (configuration not stated)	i	4	10	0	-8.4*	-7	i	i
Cc1cc(C)nc(SCc2cc(=O)c(OC(=O)c3ccc(S(=O)(=O)N4CCCC4)cc3)co2)n1	i	22	-3	1	-7.2*	16	51%*	i
COc1cc(OC)c2c(-c3ccccc3)cc(=O)oc2c1C(CCN1CCCCC1)c1ccc(N(C)C)cc1 (configuration not stated)	i	16	-4	-1	-5.9*	3	29%*	i
COc1ccc(S(=O)(=O)N2CCC(N3CCN(c4ccccc4OC)CC3)CC2)cc1	i	-5	1	-1	i	-1	·	·
COc1cccc(C(=O)NC(C)c2cccc3ccccc23)c1OC (configuration not stated)	i	14	-9	0	i	20	·	·
N=c1n(Cc2ccc(Cl)cc2)c2ccccc2n1CC(O)COc1ccccc1 (configuration not stated)	i	10	6	0	-9.2*	10	46%*	i
COCC1CCN(C(=O)c2cc(COc3ccc(-n4cncn4)cc3)on2)C1 (configuration not stated)	i	2	3	0	i	11	·	·
O=S(=O)(c1ccccc1)[C@@]1(c2ccc(Br)cc2)C[C@@H]2ON=C(c3ccccc3)[C@@H]2C1	i	·	0	0	i	21	·	·
CCc1noc(C)c1C(=O)Nc1ncc(C)s1	i	-31	-16	0	i	14	·	·
CCc1ccc(N(CC(=O)NCc2ccco2)C(=O)CCC(=O)Nc2ccccn2)cc1	i	-4	221	0	i	6	·	·
CCN(CC(=O)Nc1cccc(OC)c1)c1ncnc2sc(C)c(C)c12	i	·	17	0	-5.5*	16	69%*	i
Cc1ccc(-c2nnc3ccc(SCC(=O)Nc4cc(C)on4)nn23)cc1	i	-7	·	·	i	15	·	·
CC1CCCN(S(=O)(=O)c2ccc(NC(=O)C3CCN(C(=O)c4ccco4)CC3)cc2)C1 (configuration not stated)	i	7	19	1	i	7	·	·
Cc1nn(C)c(C)c1CN(C)S(=O)(=O)c1ccc2ccccc2c1	i	-5	-19	0	-5.1*	3	51%*	i
Cc1noc(C)c1COC(=O)c1ccccc1Sc1ccccc1C#N	i	5	142	1	-6.1*	22	i	i
